According to PubChem BioAssay (EPA / NIEHS):
Results filed as inconclusive are left out. Active and inactive are the calls of the source. Rule for the calls, unless noted: active = hit-call score of the fitted dose curve at least 0.9, where 1 is the maximum; inconclusive = response in the unintended direction; inactive = score below 0.9.

Key:
[1] = TOX21_PR_LUC_Followup_Antagonist_viability: Viability Assessment in the Tox21 HEK293 Progesterone Receptor (PR) Antagonism Luciferase Follow-Up Assay (AID 2283940)
In short: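 Cellular ATP, measured with luciferase-coupled CellTiter-Glo, served as the viability endpoint after HEK293-PR-A-luc cells were exposed to test compounds for 16 h at 37C.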

[2] = TOX21_PR_LUC_Followup_Agonist_viability: Viability Assessment in the Tox21 HEK293 Progesterone Receptor (PR) Agonism Luciferase Follow-Up Assay (AID 2283941);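 note: loss of signal means cytotoxicity so actives lower viability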
In short: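 Luminescent ATP quantitation (CellTiter-Glo) serves as the read-out; a drop flags cytotoxic compounds. Cells are HEK293-PR-A-luc grown in 10% charcoal-stripped FBS, plated 3,000/well, and exposed to compound for 16 h.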

[3] = CCTE_Harrill_HTTr_Viability_DMEM_6hr: (Pilot) CCTE's 6-hour Cell Viability Assessment for the High-Throughput Transcriptomics (HTTr) Platform, in MCF-7 cells cultured in DMEM + 10% fetal bovine serum, Harrill Lab (AID 2283973; active = hit-call score of the fitted dose curve at least 0.9, where 1 is the maximum; inactive = score below 0.9)
In short: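 MCF-7 cells in DMEM + 10% FBS, eight-point dilution series, 6 h exposure. Membrane integrity by propidium iodide exclusion with high-content imaging; bidirectional fit versus DMSO.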

[4] = CCTE_Harrill_HTTr_Viability_DMEM_12hr: (Pilot) CCTE's 12-hour Cell Viability Assessment for the High-Throughput Transcriptomics (HTTr) Platform, in MCF-7 cells cultured in DMEM + 10% fetal bovine serum, Harrill Lab (AID 2283974; active = hit-call score of the fitted dose curve at least 0.9, where 1 is the maximum; inactive = score below 0.9)
In short: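 MCF-7 cells in DMEM + 10% FBS exposed 12 h to an eight-point dilution series; membrane integrity scored by propidium iodide exclusion with high-content imaging, bidirectional fitting versus DMSO.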

[5] = CCTE_Harrill_HTTr_Viability_DMEM_24hr: (Pilot) CCTE's 24-hour Cell Viability Assessment for the High-Throughput Transcriptomics (HTTr) Platform, in MCF-7 cells cultured in DMEM + 10% fetal bovine serum, Harrill Lab (AID 2283975; active = hit-call score of the fitted dose curve at least 0.9, where 1 is the maximum; inactive = score below 0.9)
In short: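 MCF-7 cells in DMEM with 10% FBS exposed for 24 hours to an eight-point dilution series. Membrane integrity by propidium iodide exclusion with high content imaging; bidirectional fit against DMSO.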

[6] = CCTE_Harrill_HTTr_Viability_PRF_DMEM_6hr: (Pilot) CCTE's 6-hour Cell Viability Assessment for the High-Throughput Transcriptomics (HTTr) Platform, in MCF-7 cells cultured phenol red-free DMEM + 10% charcoal-stripped fetal bovine serum, Harrill Lab (AID 2283976; active = hit-call score of the fitted dose curve at least 0.9, where 1 is the maximum; inactive = score below 0.9)
In short: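 MCF-7 cells in phenol red-free DMEM with 10% charcoal-stripped FBS exposed 6 hours to an eight-point dilution series. Propidium iodide exclusion imaged; curves fitted bidirectionally against DMSO.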

[7] = CCTE_Harrill_HTTr_Viability_PRF_DMEM_12hr: (Pilot) CCTE's 12-hour Cell Viability Assessment for the High-Throughput Transcriptomics (HTTr) Platform, in MCF-7 cells cultured in phenol red-free DMEM + 10% charcoal-stripped fetal bovine serum, Harrill Lab (AID 2283977; active = hit-call score of the fitted dose curve at least 0.9, where 1 is the maximum; inactive = score below 0.9)
In short: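 MCF-7 cells in phenol red-free DMEM with 10% charcoal-stripped FBS exposed 12 hours to an eight-point dilution series. Viability assessed by high-content imaging of propidium iodide exclusion; bidirectional fit versus DMSO.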

[8] = target: T1, Thyroid hormone receptor alpha (Rattus norvegicus) + Thyroid hormone receptor beta (Rattus norvegicus) (UniProt P18113+P63059); assay: TOX21_TR_LUC_GH3_Antagonist_Followup: Tox21 GH3 Thyroid Hormone Receptor Antagonism Luciferase Follow-Up Assay (AID 2283942)
T1 sequence (P63059 whole entry, looked up): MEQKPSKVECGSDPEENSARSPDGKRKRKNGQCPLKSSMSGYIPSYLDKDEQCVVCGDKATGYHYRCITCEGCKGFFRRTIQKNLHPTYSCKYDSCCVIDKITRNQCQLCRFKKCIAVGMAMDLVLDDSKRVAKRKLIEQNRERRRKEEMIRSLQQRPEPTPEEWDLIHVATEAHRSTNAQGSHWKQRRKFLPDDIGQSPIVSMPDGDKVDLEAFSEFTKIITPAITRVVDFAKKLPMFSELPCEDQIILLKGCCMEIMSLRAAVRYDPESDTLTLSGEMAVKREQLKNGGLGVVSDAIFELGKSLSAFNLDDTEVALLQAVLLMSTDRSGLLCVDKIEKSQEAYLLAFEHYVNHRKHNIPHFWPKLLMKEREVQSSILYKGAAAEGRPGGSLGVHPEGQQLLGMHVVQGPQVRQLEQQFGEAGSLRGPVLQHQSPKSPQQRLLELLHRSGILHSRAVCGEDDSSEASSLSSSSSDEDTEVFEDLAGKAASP
T1 sequence (P18113 whole entry, looked up): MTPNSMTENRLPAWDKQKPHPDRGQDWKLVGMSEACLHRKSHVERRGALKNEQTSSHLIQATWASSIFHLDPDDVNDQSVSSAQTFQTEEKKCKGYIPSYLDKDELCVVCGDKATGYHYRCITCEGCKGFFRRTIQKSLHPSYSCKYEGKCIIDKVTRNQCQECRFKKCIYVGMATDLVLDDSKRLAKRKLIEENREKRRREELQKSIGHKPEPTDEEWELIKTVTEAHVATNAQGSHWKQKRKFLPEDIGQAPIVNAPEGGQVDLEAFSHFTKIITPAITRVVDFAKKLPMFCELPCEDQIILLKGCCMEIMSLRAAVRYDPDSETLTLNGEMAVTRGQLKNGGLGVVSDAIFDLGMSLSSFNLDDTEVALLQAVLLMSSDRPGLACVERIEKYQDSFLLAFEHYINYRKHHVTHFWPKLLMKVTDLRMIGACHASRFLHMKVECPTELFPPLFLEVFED
In short: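 Rat pituitary GH3 cells with a TRα/TRβ-driven luciferase reporter, 5 h attachment, then 15 concentrations (92 uM to 5nM final) plus 1.0 nM T3 agonist, 24 h at 37C/5% CO2. ONE-Glo luminescence; signal change fitted against DMSO baseline.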

THRA (gene 7067) [9] = target: THRA (gene 7067) (UniProt P10827); assay: TOX21_TRA_COA_Antagonist_Followup_ratio: Tox21 Thyroid Hormone Receptor alpha Antagonism through Coactivator Recruitment Follow-Up Assay, Ratio (AID 2283953)
THRA (gene 7067), sequence (P10827 whole entry, looked up, the tested form may be a part): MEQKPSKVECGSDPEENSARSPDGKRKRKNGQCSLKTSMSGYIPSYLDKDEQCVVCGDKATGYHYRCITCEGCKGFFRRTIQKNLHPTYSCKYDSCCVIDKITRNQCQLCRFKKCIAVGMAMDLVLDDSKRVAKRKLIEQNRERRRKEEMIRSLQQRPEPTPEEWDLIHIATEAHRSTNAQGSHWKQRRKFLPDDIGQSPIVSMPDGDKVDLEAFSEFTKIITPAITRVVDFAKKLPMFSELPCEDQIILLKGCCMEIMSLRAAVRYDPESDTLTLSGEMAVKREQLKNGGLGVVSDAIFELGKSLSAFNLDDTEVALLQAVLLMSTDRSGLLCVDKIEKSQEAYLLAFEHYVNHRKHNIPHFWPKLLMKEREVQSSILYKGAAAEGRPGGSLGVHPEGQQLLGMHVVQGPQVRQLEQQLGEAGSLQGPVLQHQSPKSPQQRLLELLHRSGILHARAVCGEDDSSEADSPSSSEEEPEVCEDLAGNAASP
In short: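 This follow-up to the GH3 luciferase screen checks specificity in a cell-free format. It measures SRC-2 coactivator peptide binding to TRα LBD by TR-FRET and scores loss of ratio signal relative to DMSO.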

THRB (gene 7068) [10] = target: THRB (gene 7068) (UniProt P10828); assay: TOX21_TRB_BLA_Antagonist_Followup_ratio: Tox21 Thyroid Hormone Receptor beta Antagonism Beta-lactamase (BLA) Follow-Up Assay, Ratio (AID 2283958)
THRB (gene 7068), sequence (P10828 whole entry, looked up, the tested form may be a part): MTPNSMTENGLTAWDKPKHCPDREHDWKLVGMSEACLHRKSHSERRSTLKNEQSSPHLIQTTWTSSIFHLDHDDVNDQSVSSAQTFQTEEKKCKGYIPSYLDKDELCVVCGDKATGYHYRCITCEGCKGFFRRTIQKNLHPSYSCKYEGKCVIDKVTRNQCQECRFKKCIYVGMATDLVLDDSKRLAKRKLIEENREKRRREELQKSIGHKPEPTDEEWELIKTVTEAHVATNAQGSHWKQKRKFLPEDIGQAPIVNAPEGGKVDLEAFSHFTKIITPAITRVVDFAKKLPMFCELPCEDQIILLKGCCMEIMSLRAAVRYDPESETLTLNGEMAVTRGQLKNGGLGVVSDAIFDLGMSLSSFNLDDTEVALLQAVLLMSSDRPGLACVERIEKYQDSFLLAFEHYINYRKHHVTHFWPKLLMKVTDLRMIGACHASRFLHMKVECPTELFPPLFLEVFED
In short: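 In this antagonist-mode follow-up, a stably integrated GAL4-TRβ LBD fusion drives a UAS-beta-lactamase reporter in HEK293T cells. Loss of ratio signal relative to DMSO after 18 h treatment indicates activity; parallel CellTiter-Glo flags cytotoxicity.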

[11] = TOX21_TRB_BLA_Antagonist_Followup_viability: Viability Assessment in the Tox21 Thyroid Hormone Receptor beta Antagonism Beta-lactamase (BLA) Follow-Up Assay (AID 2283961)
In short: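 ATP-based CellTiter-Glo luminescence (30 min, room temperature) run in the same wells as the TRβ-bla readout. Cells: GeneBLAzer HEK293T expressing GAL4-TRβ LBD, exposed 18 h at 37C to compounds at 11 concentrations in triplicate, stripped-serum medium.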

THRB (gene 7068) [12] = target: THRB (gene 7068) (UniProt P10828); assay: TOX21_TRB_COA_Antagonist_Followup_ratio: Tox21 Thyroid Hormone Receptor beta Antagonism through Coactivator Recruitment Follow-Up Assay, Ratio (AID 2283967)
In short: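 Cell-free TR-FRET coactivator recruitment with GST-tagged TRβ LBD (5.0 nM) and fluorescein-labeled SRC-2 peptide (200 nM) detected by terbium anti-GST antibody (2 nM). The 520:495 nm emission ratio was normalized to DMSO (0%) and T3 (100%).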

[13] = target: Retinoic acid receptor RXR-alpha (Homo sapiens) (UniProt P19793); assay: TOX21_TR_RXR_BLA_Antagonist_Followup_ratio: Tox21 Thyroid Hormone Receptor beta Retinoid X Receptor alpha (RXRa) Antagonism Beta-lactamase (BLA) Follow-Up Assay, Ratio (AID 2283972)
Retinoic acid receptor RXR-alpha (Homo sapiens), sequence (P19793 whole entry, looked up, the tested form may be a part): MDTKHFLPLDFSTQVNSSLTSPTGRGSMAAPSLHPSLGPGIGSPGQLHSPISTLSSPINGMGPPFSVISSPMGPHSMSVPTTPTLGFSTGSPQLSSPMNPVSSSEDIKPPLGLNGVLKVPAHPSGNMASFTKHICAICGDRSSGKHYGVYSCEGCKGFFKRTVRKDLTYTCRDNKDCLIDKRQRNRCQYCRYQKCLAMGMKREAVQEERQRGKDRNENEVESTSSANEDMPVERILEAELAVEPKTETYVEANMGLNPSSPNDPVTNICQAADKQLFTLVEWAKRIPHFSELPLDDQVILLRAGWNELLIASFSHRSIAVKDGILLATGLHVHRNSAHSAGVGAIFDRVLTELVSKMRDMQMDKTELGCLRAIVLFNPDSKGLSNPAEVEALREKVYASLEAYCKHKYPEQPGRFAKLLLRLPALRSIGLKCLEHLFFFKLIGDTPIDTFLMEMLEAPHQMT
In short: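 After 5 h attachment at 37C, HEK293T RXRa-bla cells (2,500/well, 2% charcoal-stripped FBS, no phenol red) received compounds at 11 concentrations in triplicate for 16 h. Beta-lactamase read as 460:530 nm ratio after 2 h RT substrate loading.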

[14] = TOX21_TR_RXR_BLA_Antagonist_Followup_viability: Viability Assessment in the Tox21 Thyroid Hormone Receptor beta Retinoid X Receptor alpha (RXRa) Antagonism Beta-lactamase (BLA) Follow-Up Assay (AID 2283979)
In short: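 RXRa-UAS-bla HEK293T cells seeded 2,500/well in phenol red-free DMEM with 2% charcoal-stripped FBS, attached 5 h, then exposed to compounds at 11 concentrations in triplicate for 16 h at 37C/5% CO2. Viability read by CellTiter-Glo ATP luminescence; bidirectional fit versus DMSO.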

[15] = target: T1, Thyroid hormone receptor alpha (Rattus norvegicus) + Thyroid hormone receptor beta (Rattus norvegicus); assay: TOX21_TR_LUC_GH3_Agonist_Followup: Tox21 GH3 Thyroid Hormone Receptor Agonism Luciferase Follow-Up Assay (AID 2283939)
In short: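 Rat GH3 cells (1,500/well) in serum-free assay medium, treated with 15-point series, 92 uM to 5 nM final, for 24 h at 37C. Luciferase via ONE-Glo luminescence; gain of signal fitted against DMSO, T3 positive control.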

THRA (gene 7067) [16] = target: THRA (gene 7067) (UniProt P10827); assay: TOX21_TRA_COA_Agonist_Followup_ratio: Tox21 Thyroid Hormone Receptor alpha Agonism through Coactivator Recruitment Follow-Up Assay, Ratio (AID 2283948; active = hit-call score of the fitted dose curve at least 0.9, where 1 is the maximum; inactive = score below 0.9)
In short: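 Cell-free TR-FRET coactivator recruitment: GST-tagged TRα LBD (2.5 nM) with 0.10% BSA was incubated with compound, then fluorescein-SRC-2 peptide (200 nM) and Tb-anti-GST antibody (2 nM) added. 520:495 nm ratio normalized to DMSO (0%) and T3 (100%).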

[17] = TOX21_TRB_BLA_Agonist_Followup_viability: Viability Assessment in the Tox21 Thyroid Hormone Receptor beta Agonism Beta-lactamase (BLA) Follow-Up Assay (AID 2283956)
In short: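 TRb-bla HEK293T cells (GAL4-DBD/human TRb LBD) in 2% charcoal-stripped FBS medium were exposed 18 h at 37C to 11 concentrations in triplicate. CellTiter-Glo ATP luminescence was read after 30 min at room temperature, with bidirectional fitting against DMSO.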

THRB (gene 7068) [18] = target: THRB (gene 7068) (UniProt P10828); assay: TOX21_TRB_COA_Agonist_Followup_ratio: Tox21 Thyroid Hormone Receptor beta Agonism through Coactivator Recruitment Follow-Up Assay, Ratio (AID 2283963; active = hit-call score of the fitted dose curve at least 0.9, where 1 is the maximum; inactive = score below 0.9)
In short: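 Signal is the 520/495 nm emission ratio (excitation 340 nm), scaled between DMSO-only wells as 0% and T3 wells as 100%. It reflects fluorescein-labeled SRC-2 peptide recruitment to GST-TRβ ligand-binding domain detected via terbium anti-GST antibody.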

[19] = target: Retinoic acid receptor RXR-alpha (Homo sapiens) (UniProt P19793); assay: TOX21_TR_RXR_BLA_Agonist_Followup_ratio: Tox21 Thyroid Hormone Receptor beta Retinoid X Receptor alpha (RXRa) Agonism Beta-lactamase (BLA) Follow-Up Assay, Ratio (AID 2283968)
In short: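 This follow-up tests whether responses seen in the TR GH3 luciferase agonist screen are specific, using a GAL4-driven beta-lactamase reporter for RXRa in HEK293T cells. Compound exposure lasts 16 h; signal is the cleaved/uncleaved substrate ratio.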

[20] = TOX21_TR_RXR_BLA_Agonist_Followup_viability: Viability Assessment in the Tox21 Thyroid Hormone Receptor beta Retinoid X Receptor alpha (RXRa) Agonism Beta-lactamase (BLA) Follow-Up Assay (AID 2283970)
In short: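 In qHTS format, RXRa-bla HEK293T cells (2,500/well) received compound for 16h. ATP content was then measured with CellTiter-Glo, and responses were fitted bidirectionally relative to DMSO controls.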

SMILES: CC(C)(c1ccccc1)c1ccc(O)cc1
- outcome [1]: inactive
- outcome [2]: inactive
- outcome [3]: inactive
- outcome [4]: inactive
- outcome [5]: inactive
- outcome [6]: inactive
- outcome [7]: inactive

SMILES: Oc1ccc(C(c2ccc(O)cc2)(C(F)(F)F)C(F)(F)F)cc1
- outcome [2]: inactive

SMILES: C[C@]12CCC(=O)C=C1CC[C@@H]1[C@@H]2CC[C@]2(C)C(=O)CC[C@@H]12
- outcome [1]: inactive
- outcome [2]: inactive

SMILES: CCC(=O)O[C@H]1CC[C@H]2[C@@H]3CCC4=CC(=O)CC[C@]4(C)[C@H]3CC[C@]12C
- outcome [1]: inactive
- outcome [2]: inactive

SMILES: ClC1=C(Cl)[C@]2(Cl)[C@@H]3[C@@H]4C[C@@H]([C@H]5O[C@@H]45)[C@@H]3[C@@]1(Cl)C2(Cl)Cl
- outcome [1]: inactive

SMILES: CO/C=C(/C(=O)OC)c1ccccc1COc1cccc(C(F)(F)F)n1
- AC50 [8]: 2.06 µM (active)
- outcome (THRA (gene 7067) [9]): inactive
- outcome (THRB (gene 7068) [10]): inactive
- outcome [11]: inactive
- outcome (THRB (gene 7068) [12]): inactive
- outcome [13]: inactive
- outcome [14]: inactive

SMILES: Clc1ccc(C(c2ccccc2Cl)C(Cl)(Cl)Cl)cc1 (configuration not stated)
- outcome [1]: inactive
- AC50 [2]: 76 µM (active)

SMILES: ClC(Cl)=C(c1ccc(Cl)cc1)c1ccc(Cl)cc1
- outcome [1]: inactive
- outcome [2]: inactive

SMILES: CCCCCCCCCc1ccc(O)cc1
- outcome [1]: inactive

SMILES: C[C@]12CCC(=O)C=C1CC[C@@H]1[C@@H]2CC[C@@]2(C)[C@H]1CC[C@]2(C)O
- outcome [8]: inactive
- outcome (THRA (gene 7067) [9]): inactive
- outcome (THRB (gene 7068) [10]): inactive
- outcome (THRB (gene 7068) [12]): inactive
- outcome [14]: inactive

SMILES: CCC(C)(c1ccc(O)cc1)c1ccc(O)cc1
- outcome [3]: inactive
- outcome [4]: inactive
- outcome [5]: inactive
- outcome [6]: inactive
- outcome [7]: inactive

SMILES: Cc1cc(O)ccc1Cl
- outcome [15]: inactive
- outcome (THRA (gene 7067) [16]): inactive
- outcome [17]: inactive
- outcome (THRB (gene 7068) [18]): inactive
- outcome [19]: inactive
- outcome [20]: inactive

SMILES: N#Cc1ccc(N(CC(N)=O)CC(F)(F)F)cc1C(F)(F)F
- outcome [1]: inactive
- outcome [2]: inactive

SMILES: COc1ccc(O)c(C(C)(C)C)c1
- outcome [1]: inactive
- outcome [2]: inactive

SMILES: CC(C)(O)C(=O)Nc1ccc([N+](=O)[O-])c(C(F)(F)F)c1
- outcome [1]: inactive
- outcome [2]: inactive
